In PubChem BioAssay:
Values without a mark were called inactive. The rule behind the calls is not given here.

molecular target: Pantothenate synthetase (Mycobacterium tuberculosis (strain ATCC 25618 / H37Rv)) (UniProt P9WIL5); assay: Recombinant Mtb pantothenate synthetase (PanC) inhibitors, coupled enzyme, confirmatory (AID 375); settings: coupled enzyme assay; at 10 µM, active compounds read high;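 note: 0% = full reaction with vehicle and 100% = no enzyme background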
Sequence (P9WIL5 whole entry, looked up): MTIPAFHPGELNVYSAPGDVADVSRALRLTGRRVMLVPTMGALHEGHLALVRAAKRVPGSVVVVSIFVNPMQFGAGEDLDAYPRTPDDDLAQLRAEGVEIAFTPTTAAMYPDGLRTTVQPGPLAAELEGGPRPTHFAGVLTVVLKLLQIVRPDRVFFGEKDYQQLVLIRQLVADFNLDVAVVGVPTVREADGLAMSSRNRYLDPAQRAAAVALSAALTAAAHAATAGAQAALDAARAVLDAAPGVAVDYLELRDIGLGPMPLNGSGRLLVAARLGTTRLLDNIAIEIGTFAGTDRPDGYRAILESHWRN

Q: With `O=C(Nc1ccccc1C(=O)N1CCCCCC1)c1cccc(S(=O)(=O)N2CCOCC2)c1` as the molecule, how does the inhibition read?
A: The inhibition was 5%.

Q: How did the inhibition turn out when `COc1cccc(-c2cc(C(F)(F)F)n3ncc(C(=O)O)c3n2)c1` was run?
A: The inhibition was 0%.

Q: With `CCOC(=O)c1cc(-c2ccco2)nc2c1c(C)nn2CCC#N` as the molecule, how does the inhibition read?
A: Its inhibition is 0%.

Q: With `CCN(CC(=O)Nc1ccc(S(N)(=O)=O)cc1)S(=O)(=O)c1cc(C)ccc1OC` as the molecule, how does the inhibition read?
A: Its inhibition is 6%.

Q: For `O=C(c1cccs1)N1CCN=C1SCc1ccccc1`, which inhibition is on record?
A: The inhibition was 4%.

Q: `Cc1noc(C)c1S(=O)(=O)N1CCC(C(=O)Nc2ccccn2)CC1` was tested. Which inhibition did it give?
A: The inhibition was 4%.

Q: With `COc1ccccc1C1C(C(C)=O)=C(O)C(=O)N1CCc1ccccc1` (stereo not given) as the molecule, how does the inhibition read?
A: Its inhibition is 8%.

Q: Which inhibition does the source give for `Fc1ccc(Cn2nnc(-c3ccc(CN4CCOCC4)cc3)n2)cc1` here?
A: Its inhibition is 0%.

Q: How did the inhibition turn out when `COc1cccc(N2CCN(Cc3nc(N)nc(Nc4ccccc4)n3)CC2)c1` was run?
A: The inhibition was 0%.

Q: For `COc1cc2c(cc1OC)-c1cc(OCc3cccnc3)nc(=O)n1CC2`, which inhibition is on record?
A: Its inhibition is 12%.

Q: For `CCOC(=O)N1CCN(CC(O)COc2ccccc2C(C)CC)CC1` (stereo not given), which inhibition is on record?
A: The inhibition was 7%.

Q: How did the inhibition turn out when `Cc1ccc(-c2cc(C(F)F)nc(NCC3CCCO3)n2)cc1` (stereo not given) was run?
A: The inhibition was 3%.

Q: With `CC1Cc2cc(/C(O)=C3/C(=O)C(=O)N(CCN4CCOCC4)C3c3cccc(O)c3)ccc2O1` (stereo not given) as the molecule, how does the inhibition read?
A: Its inhibition is 6%.

Q: How did the inhibition turn out when `CCc1ccc(NC(=O)c2cc(-c3ccco3)on2)cc1` was run?
A: The inhibition was 4%.

Q: With `Fc1cccc2sc(N3CCOCC3)nc12` as the molecule, how does the inhibition read?
A: Its inhibition is 1%.

Q: For `CCc1c(C(=O)Nc2ncn(Cc3cccc(C)c3)n2)csc1C`, which inhibition is on record?
A: Its inhibition is 4%.

Q: With `COc1ccccc1C1CC(c2ccc(C)cc2)Nc2ncnn21` (stereo not given) as the molecule, how does the inhibition read?
A: Its inhibition is 3%.

Q: Which inhibition does the source give for `Cc1cccc(N2C(=O)CC(N(C(=O)c3ccco3)c3cccc(C)c3)C2=O)c1` (stereo not given) here?
A: Its inhibition is 0%.

Q: Which inhibition does the source give for `CCN(c1cccc(C(F)(F)F)c1)S(=O)(=O)c1ccc2c(c1)CCN2C(=O)C1CC1` here?
A: The inhibition was 3%.

Q: For `CCNc1oc(COc2cccc(C)c2)nc1C#N`, which inhibition is on record?
A: The inhibition was 5%.

Q: Which inhibition does the source give for `CS(=O)(=O)N1CCN(c2ccccc2NC(=O)c2cccs2)CC1` here?
A: Its inhibition is 2%.

Q: `CCCn1cc(SCC(=O)NCc2ccco2)c2ccccc21` was tested. Which inhibition did it give?
A: The inhibition was 3%.

Q: For `O=C(Nc1ccc(N2CCN(Cc3ccccc3Cl)CC2)cc1)c1cccnc1`, which inhibition is on record?
A: The inhibition was 4%.

Q: `COc1ccc(C(=O)Nc2ccc(S(=O)(=O)Nc3nccnc3OC)cc2)cc1OC` was tested. Which inhibition did it give?
A: The inhibition was 0%.

Q: Which inhibition does the source give for `Cn1c(=O)c2c(nc(NCCCO)n2C/C=C/c2ccccc2)n(C)c1=O` here?
A: Its inhibition is 4%.

Q: `CCOC(=O)CCNC(=O)Nc1ccc2nc(C)n(Cc3ccccc3Cl)c(=O)c2c1` was tested. Which inhibition did it give?
A: Its inhibition is 5%.

Q: How did the inhibition turn out when `CC(C)OC(=O)CSc1nnc(-c2ccccn2)n1-c1ccccc1` was run?
A: The inhibition was 8%.

Q: How did the inhibition turn out when `Cc1cc(C)n(CC(=O)NC2CCCCC2)n1` was run?
A: Its inhibition is 0%.

Q: `CCN(CC(=O)Nc1c(C(=O)OC)[nH]c2ccccc12)c1ccc2c(c1)OCO2` was tested. Which inhibition did it give?
A: The inhibition was 5%.

Q: Which inhibition does the source give for `CCOC(=O)c1c(C)[nH]c(C(=O)Cn2c(=O)oc3ccccc32)c1C` here?
A: The inhibition was 4%.

Q: `O=C(CSc1nnc(COc2ccc(Cl)cc2)o1)N1CCN(c2ccccc2)CC1` was tested. Which inhibition did it give?
A: Its inhibition is 0%.

Q: Which inhibition does the source give for `COc1cccc(NC(=O)c2nc3nc(C)cc(C(F)F)n3n2)c1` here?
A: Its inhibition is 0%.

Q: How did the inhibition turn out when `Cc1ccccc1C(=O)NC1CCN(Cc2nnnn2Cc2ccccc2)CC1` was run?
A: Its inhibition is 4%.

Q: For `C=CCSc1n[nH]c(-c2ccc(OC)cc2)n1`, which inhibition is on record?
A: Its inhibition is 0%.

Q: Which inhibition does the source give for `CCN1CCN(c2nc(-c3cccnc3)nc3ccccc23)CC1` here?
A: Its inhibition is 0%.

Q: How did the inhibition turn out when `COc1ccc(/C=N/n2cc(-c3ccc(OC)cc3)nc2N)cc1` was run?
A: Its inhibition is 0%.

Q: For `O=C(OCC#CCSc1nc2ccccc2s1)c1ccco1`, which inhibition is on record?
A: The inhibition was 3%.

Q: `COC(=O)c1cccc(Nc2cc(C)nc(-c3ccccc3O)n2)c1` was tested. Which inhibition did it give?
A: Its inhibition is 1%.

Q: For `CCn1cc(C(=O)O)c(=O)c2ccc(C)nc21`, which inhibition is on record?
A: The inhibition was 0%.

Q: With `CC(NC(=O)CSc1n[nH]c(=O)n1C1CC1)C12CC3CC(CC(C3)C1)C2` (stereo not given) as the molecule, how does the inhibition read?
A: The inhibition was 3%.
